The record followed here is PubChem BioAssay (Tox21).

Each structure is given as a SMILES string. Unmarked numbers belong to inactive results. Inconclusive results are not listed. The source made the active and inactive calls. Unless noted, calls follow the shape of the dose curve; as a rule, active = well fitted curve in the direction sought with a large enough effect in the repeat runs; inconclusive = weak or mixed curves; inactive = no such curve, though single readings can be large; an effect the other way counts as inactive or inconclusive.

Assay [1] in a line: qHTS assay to identify small molecule agonists of the androgen receptor (AR) signaling pathway in the presence of an antagonist - cell viability counter screen (AID 1259379).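 Also: MDA-kb2 human breast cancer cells carrying an MMTV luciferase reporter; series mostly up to about 92 µM; nearly all actives have a fitted effect of over 25% in size.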 Put shortly: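 Viability counter screen: CellTiter-Fluor fluorescence, measured in the same wells as the luciferase read-out. MDA-kb2 cells, 3,000/well, with nilutamide at 3.0uM final and compounds at 15 concentrations, 16 hr at 37C, 0% CO2.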
In general terms: Quantitative high-throughput screening tests each substance at several concentrations.

The nature of assay [2]: qHTS assay to identify small molecule agonists of the estrogen receptor beta (ER-beta) signaling pathway - cell viability counter screen (AID 1259380). Also: nearly all actives have a fitted effect of over 30% in size. Put shortly:
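Luminescence read-out (CellTiter-Glo, 30 min, room temp) taken in the same wells as the beta-lactamase reporter assay; ER-beta-UAS-bla HEK293T cells exposed to DMSO-dissolved compounds for 16 hr at 37C in 2% charcoal-stripped FBS medium.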

In assay [3] the target is Androgen receptor (Homo sapiens) (UniProt P10275). Description: qHTS assay to identify small molecule agonists of the androgen receptor (AR) signaling pathway in the presence of an antagonist (AID 1259381; calls by dose curve; also: nearly all actives have a fitted effect of over 15% in size; also: potency is read from the fitted curve at half-maximal effect). The procedure, abridged:
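Luciferase read-out (ONE-Glo, 30min room temperature) in MDA-kb2 MMTV-reporter cells; agonist mode run in presence of AR antagonist nilutamide, 3.0uM final. Compounds tested as 15-point series, 16hr exposure at 37C, 0% CO2.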

Assay [4] can be described thus: qHTS assay to identify small molecule antagonists of the estrogen receptor beta (ER-beta) signaling pathway - cell viability counter screen (AID 1259382). Also: series mostly up to about 92 µM; nearly all actives have a fitted effect of over 55% in size. Put shortly:
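Luminescent ATP read-out (CellTiter-Glo, 30 min, RT) taken in the same wells as the bla reporter assay. HEK293T ER-beta-UAS-bla cells in 2% charcoal-stripped FBS were exposed to compounds with 1nM E2 for 16 hr at 37C.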

For assay [5], the target named is Estrogen receptor (Homo sapiens) (UniProt P03372). Description: qHTS assay to identify small molecule agonists of the estrogen receptor alpha (ER-alpha) signaling pathway in the presence of an antagonist (AID 1259383; calls by dose curve; also: top concentration of the series differs between compounds; nearly all actives have a fitted effect of over 15% in size). The procedure, abridged:
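Luciferase luminescence (ONE-Glo, 30min at room temperature) measured in VM7Luc4E2 cells after 22hr compound exposure at 15 concentrations, with 10.0nM ICI-182,780 final present; cells express endogenous ER-alpha and carry four EREs upstream of luciferase.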

Assay [6] has as its target Thyrotropin receptor (Homo sapiens) (UniProt P16473). Description: qHTS assay to identify small molecule antagonists of the thyroid stimulating hormone receptor (TSHR) signaling pathway (AID 1259385; calls by dose curve; also: nearly all actives have a fitted effect of over 20% in size). The procedure, abridged: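 TSHR-HEK293 cells were plated and held 18 h at 37C/5% CO2, then given compound plus Ro20-1724 and stimulated with TSH at 1.5 ng/mL final. After 30 min at room temperature, cAMP was detected with cAMP-d2/anti-cAMP-cryptate (1 h) by fluorescence.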

Assay [7] can be described thus: qHTS assay to identify small molecule agonists of the estrogen receptor alpha (ER-alpha) signaling pathway in the presence of an antagonist - cell viability counter screen (AID 1259386).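 Also: series mostly up to about 92 µM; cells exposed to compounds for 22 h at 37 °C before the viability read; nearly all actives have a fitted effect of over 30% in size.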 The procedure, abridged:
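Read-out: CellTiter-Fluor fluorescence after 1hr reagent incubation, measured in the same wells as the luciferase readout. VM7Luc4E2 cells were exposed to 15 compound concentrations with 10.0nM ICI-182,780 for 22hr at 37C.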

Assay [8] is described as follows: qHTS assay to identify small molecule agonists or antagonists of the thyroid stimulating hormone receptor (TSHR) signaling pathway - wild type cell line counter screen (AID 1259384; calls by dose curve). Put shortly: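 Wild-type HEK293 cells were plated 18 h at 37 C/5% CO2, pin-dosed with compound plus Ro20-1724 medium, held 30 min at room temperature, then given cAMP-d2 and anti-cAMP-cryptate; fluorescence was read after 1 h. Fifteen concentrations, triplicate.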

Assay [9] deals with Estrogen receptor beta (Homo sapiens) (UniProt Q92731). Description: qHTS assay to identify small molecule antagonists of the estrogen receptor beta (ER-beta) signaling pathway (AID 1259378; active = well fitted inhibition curve with a large enough effect in the signal ratio in the repeat runs, not every such curve was filed as active; the % refers to the signal ratio). The procedure, abridged: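 ER-beta-UAS-bla HEK293T (GripTite) cells in 2% charcoal-stripped FBS medium were preincubated 6 hr at 37C, dosed with compound, then stimulated with 1 nM E2 (final) for 16 hr; beta-lactamase reporter read by B/G FRET fluorescence after 2 hr substrate loading.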

Assay [10] has the same target. Description: qHTS assay to identify small molecule agonists of the estrogen receptor beta (ER-beta) signaling pathway (AID 1259377; active = well fitted activation curve with a large enough effect in the signal ratio in the repeat runs, not every such curve was filed as active; the % refers to the signal ratio). The procedure, abridged: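 ER-beta-UAS-bla HEK293T cells in medium with 2% charcoal-stripped FBS were exposed to compounds for 16 h at 37C. Beta-lactamase reporter activity was read as fluorescence after 2 h with LiveBLAzer B/G FRET substrate at room temperature.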
% is scaled to controls: 0 for no effect and ±100 for the full control effect.

Androgen receptor (Homo sapiens), sequence (P10275 whole entry, looked up): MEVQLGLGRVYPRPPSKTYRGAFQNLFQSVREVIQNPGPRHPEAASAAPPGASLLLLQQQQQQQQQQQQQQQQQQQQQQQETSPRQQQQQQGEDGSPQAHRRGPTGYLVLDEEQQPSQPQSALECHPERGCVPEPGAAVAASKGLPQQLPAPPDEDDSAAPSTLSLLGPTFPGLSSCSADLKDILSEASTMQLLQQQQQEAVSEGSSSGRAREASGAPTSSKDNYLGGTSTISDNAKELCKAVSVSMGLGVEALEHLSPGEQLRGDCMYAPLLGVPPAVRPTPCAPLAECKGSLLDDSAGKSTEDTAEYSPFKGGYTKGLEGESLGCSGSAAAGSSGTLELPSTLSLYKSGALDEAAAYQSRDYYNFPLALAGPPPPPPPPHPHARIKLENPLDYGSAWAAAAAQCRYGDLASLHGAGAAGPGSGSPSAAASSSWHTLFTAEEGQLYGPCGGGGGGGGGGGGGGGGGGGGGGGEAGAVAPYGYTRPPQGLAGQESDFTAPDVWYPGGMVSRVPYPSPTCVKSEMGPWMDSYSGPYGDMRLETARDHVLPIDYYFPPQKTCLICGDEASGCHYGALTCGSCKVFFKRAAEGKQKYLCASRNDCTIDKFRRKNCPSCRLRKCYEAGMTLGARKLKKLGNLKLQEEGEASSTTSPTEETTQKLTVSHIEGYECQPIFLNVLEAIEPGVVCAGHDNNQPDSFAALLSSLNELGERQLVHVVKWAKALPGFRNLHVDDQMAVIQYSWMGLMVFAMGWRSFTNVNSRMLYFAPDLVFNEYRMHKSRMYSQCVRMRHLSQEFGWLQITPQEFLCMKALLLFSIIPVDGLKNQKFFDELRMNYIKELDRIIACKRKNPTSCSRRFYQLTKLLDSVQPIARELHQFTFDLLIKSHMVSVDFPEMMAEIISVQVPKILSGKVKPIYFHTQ
Estrogen receptor beta (Homo sapiens), sequence (Q92731 whole entry, looked up): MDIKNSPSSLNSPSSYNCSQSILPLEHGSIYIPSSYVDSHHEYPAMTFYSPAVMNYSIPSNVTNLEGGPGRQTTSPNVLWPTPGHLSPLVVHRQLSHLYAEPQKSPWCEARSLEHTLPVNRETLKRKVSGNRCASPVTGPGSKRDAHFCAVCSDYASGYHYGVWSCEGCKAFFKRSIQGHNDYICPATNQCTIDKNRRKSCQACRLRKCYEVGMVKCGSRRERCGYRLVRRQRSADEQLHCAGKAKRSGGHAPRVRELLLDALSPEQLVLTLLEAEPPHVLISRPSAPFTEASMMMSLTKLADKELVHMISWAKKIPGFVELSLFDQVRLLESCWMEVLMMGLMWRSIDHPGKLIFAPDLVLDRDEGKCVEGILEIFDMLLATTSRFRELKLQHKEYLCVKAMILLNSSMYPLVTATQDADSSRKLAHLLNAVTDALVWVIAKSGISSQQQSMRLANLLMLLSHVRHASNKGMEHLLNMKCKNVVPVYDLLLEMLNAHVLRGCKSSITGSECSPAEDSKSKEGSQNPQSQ
Thyrotropin receptor (Homo sapiens), sequence (P16473 whole entry, looked up): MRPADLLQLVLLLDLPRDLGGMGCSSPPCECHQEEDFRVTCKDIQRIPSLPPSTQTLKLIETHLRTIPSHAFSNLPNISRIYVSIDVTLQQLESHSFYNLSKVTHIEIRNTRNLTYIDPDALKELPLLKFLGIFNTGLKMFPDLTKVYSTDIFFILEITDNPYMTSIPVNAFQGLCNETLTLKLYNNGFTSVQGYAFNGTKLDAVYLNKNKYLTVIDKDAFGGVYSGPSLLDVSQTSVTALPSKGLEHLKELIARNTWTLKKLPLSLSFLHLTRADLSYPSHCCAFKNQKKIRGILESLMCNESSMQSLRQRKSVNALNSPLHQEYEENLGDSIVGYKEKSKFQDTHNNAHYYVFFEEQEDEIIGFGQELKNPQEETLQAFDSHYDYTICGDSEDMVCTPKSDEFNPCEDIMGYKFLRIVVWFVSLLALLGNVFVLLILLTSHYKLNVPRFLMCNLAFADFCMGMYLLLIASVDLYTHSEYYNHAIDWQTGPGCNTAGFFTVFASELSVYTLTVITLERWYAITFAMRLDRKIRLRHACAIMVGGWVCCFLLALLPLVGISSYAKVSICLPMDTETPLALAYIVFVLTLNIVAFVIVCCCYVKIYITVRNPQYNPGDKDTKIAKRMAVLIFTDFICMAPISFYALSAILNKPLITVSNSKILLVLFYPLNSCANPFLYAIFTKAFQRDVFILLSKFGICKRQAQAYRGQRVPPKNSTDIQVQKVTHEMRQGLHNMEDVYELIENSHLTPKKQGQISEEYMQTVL
Estrogen receptor (Homo sapiens), sequence (P03372 whole entry, looked up): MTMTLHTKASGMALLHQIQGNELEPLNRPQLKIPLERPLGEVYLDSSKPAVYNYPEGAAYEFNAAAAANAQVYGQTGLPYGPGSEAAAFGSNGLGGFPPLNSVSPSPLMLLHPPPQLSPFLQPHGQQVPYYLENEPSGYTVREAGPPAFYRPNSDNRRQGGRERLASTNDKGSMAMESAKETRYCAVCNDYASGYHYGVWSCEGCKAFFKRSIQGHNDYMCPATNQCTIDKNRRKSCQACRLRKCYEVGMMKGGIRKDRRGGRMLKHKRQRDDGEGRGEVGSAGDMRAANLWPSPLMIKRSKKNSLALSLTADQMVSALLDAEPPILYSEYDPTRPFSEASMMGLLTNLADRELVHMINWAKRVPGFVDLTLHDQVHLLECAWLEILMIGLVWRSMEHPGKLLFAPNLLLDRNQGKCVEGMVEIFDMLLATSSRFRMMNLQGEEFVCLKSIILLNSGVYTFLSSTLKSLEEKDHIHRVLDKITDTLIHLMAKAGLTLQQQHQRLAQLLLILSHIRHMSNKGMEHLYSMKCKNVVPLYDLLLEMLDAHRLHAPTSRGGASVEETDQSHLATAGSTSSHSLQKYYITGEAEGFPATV

In the case of `C=C[Si](OC(C)=O)(OC(C)=O)OC(C)=O`, the Potency result in assay [1], in [2], in [3] and in assay [7] was “inactive” in each case. For the same compound, the call in [4], in [5] and in assay [6] was inactive.
Consider `Cc1cc(C)c(N=Nc2c(O)c(S(=O)(=O)O)cc3cc(S(=O)(=O)O)ccc23)cc1C`, for which the values for the activity change, negative = cytotoxicity in [1], in assay [2] and in assay [4] were -11.3% [at 8.39 µM], -5.12% [at 8.39 µM] and 8.89% [at 8.39 µM], respectively. Also, the activation in assay [5] was -2.23% [at 8.39 µM]. Besides, the cAMP activity change in [8] was 2.77% [at 8.39 µM]. For the same compound, the activity change, negative = inhibition in assay [6] was -1.06% [at 8.39 µM].
For the compound `CC1=CCC(O)(C(C)C)CC1` (configuration not stated), the Potency result in [9], in [1], in [2] and in assay [7] was “inactive” throughout. The call in [4], in assay [5], in assay [8] and in assay [6] was inactive.
Take `CCCC(=O)O[C@]1(C(=O)CC)CC[C@H]2[C@@H]3CCC4=CC(=O)CC[C@]4(C)[C@H]3[C@@H](O)C[C@@]21C`: the Potency entry in assay [10], in assay [1] and in assay [7] was “inactive” throughout. The Potency in assay [3] was 0.0133 µM (active). Besides, the compound was classed as inactive in assay [4] and in assay [5].
With `CC(C)(C)c1ccc(-c2ccc(C(C)(C)C)cc2)cc1`, the Potency result in [10], in assay [1], in assay [2], in [3] and in assay [7] was “inactive” each time. In addition, the outcome in assay [4], in assay [5], in [8] and in [6] was inactive.
For the compound `C1CCC2(CCCCO2)OC1`, the Potency entry in assay [10], in assay [1], in assay [2] and in [7] was “inactive” in each case. The compound was called inactive in [4], in assay [5], in assay [8] and in assay [6].
In the case of `CO[Si](C)(OC)c1ccccc1`, the Potency result in assay [1], in assay [2] and in [7] was “inactive” each time. Also, the result in assay [4], in assay [5], in [8] and in assay [6] was inactive.
With `CC1=NN(c2cccc(S(=O)(=O)O)c2)C(=O)C1`, the Potency result in assay [1], in [2], in [3] and in [7] was “inactive” throughout. Besides, the outcome in assay [4], in assay [5], in assay [8] and in assay [6] was inactive.
In the case of `CC(C)(C)C(=O)Oc1ccc(S(=O)(=O)Nc2ccccc2C(=O)NCC(=O)O)cc1`, the Potency entry in [1], in assay [2] and in [7] was “inactive” each time. The compound was called inactive in assay [4], in assay [5], in assay [8] and in assay [6].
Take `CC(C)[C@H]1CC[C@@H](C)CC1=O`: the Potency entry in [1], in assay [2] and in assay [7] was “inactive” in each case. Besides, the compound was classed as inactive in assay [4], in assay [8] and in assay [6].
For the compound `Nc1ccn([C@@H]2O[C@H](CO)[C@@H](O)[C@@H]2O)c(=O)n1`, the Potency entry in assay [1], in assay [2] and in assay [7] was “inactive” throughout. Further, the outcome in assay [4] and in assay [5] was inactive.
Regarding `COc1ccc2cc1Oc1cc3c(cc1OC)CC[N+](C)(C)[C@H]3Cc1ccc(cc1)Oc1c(OC)c(OC)cc3c1[C@@H](C2)[N+](C)(C)CC3`, the Potency entry in assay [1], in [2] and in assay [7] was “inactive” each time. For the same compound, the compound was classed as inactive in assay [4], in assay [5], in assay [8] and in [6].
Turning to `C[C@H]1C[C@H]2[C@@H]3CCC4=CC(=O)C=C[C@]4(C)[C@H]3C(=O)C[C@]2(C)[C@@]1(O)C(=O)CO`, the Potency result in assay [1], in [2] and in [7] was “inactive” throughout. The call in [4], in assay [5] and in [6] was inactive.
`CN(C)CCN(C)CCN(C)C`: the Potency entry in assay [1], in assay [2] and in assay [7] was “inactive” in each case. Moreover, the result in assay [4], in assay [5] and in [8] was inactive.
On to `O=C(O)CCCC[P+](c1ccccc1)(c1ccccc1)c1ccccc1`, for which the Potency entry in assay [1], in [2] and in assay [7] was “inactive” throughout. In addition, the call in assay [4], in [5], in assay [8] and in [6] was inactive.
Consider `CC/C=C\CCOC(C)OCC` (configuration not stated), for which the Potency result in [1], in [2] and in [7] was “inactive” each time. Also, the call in assay [4], in [5], in assay [8] and in assay [6] was inactive.
Consider `C[N+]1(C)[C@@H]2CC(OC(=O)[C@H](CO)c3ccccc3)C[C@H]1[C@@H]1O[C@@H]12` (some centres not stated), for which the Potency result in assay [1], in [2] and in assay [7] was “inactive” in each case. The outcome in assay [4], in assay [5], in assay [8] and in assay [6] was inactive.
With `NC(=O)N[C@@H](CCC(=O)O)C(=O)O`, the Potency result in assay [1], in [2] and in assay [7] was “inactive” each time. Further, the compound was called inactive in assay [4], in [8] and in assay [6].
As for `O=C(O)c1cc(C(=O)O)cc(C(=O)O)c1`, the Potency result in assay [1], in assay [2] and in [7] was “inactive” throughout. In addition, the compound was called inactive in assay [4], in assay [5], in assay [8] and in assay [6].
Regarding `Cc1ccnc(NS(=O)(=O)c2ccc(N)cc2)n1`, the Potency result in assay [1], in assay [2] and in assay [7] was “inactive” each time. Moreover, the call in assay [4], in assay [8] and in assay [6] was inactive.
Turning to `CN(C)C(=O)Oc1cccc([N+](C)(C)C)c1`, the Potency result in assay [1], in assay [2] and in assay [7] was “inactive” throughout. Besides, the outcome in assay [4], in assay [5], in assay [8] and in [6] was inactive.
Consider `COc1cccc(OC)c1C(=O)N[C@@H]1C(=O)N2[C@@H]1SC(C)(C)[C@@H]2C(=O)O`, for which the Potency entry in assay [1], in [2] and in [7] was “inactive” each time. Further, the call in [4], in assay [8] and in assay [6] was inactive.
With `CC1=NS(=O)(=O)c2cc(Cl)ccc2N1`, the Potency result in assay [1], in assay [2] and in [7] was “inactive” in each case. Besides, the outcome in [4], in assay [8] and in [6] was inactive.
`CCCCN1C=CN(C)C1`: the activity change, negative = cytotoxicity in assay [1] was 0.886% [at 19 µM]; in assay [2] it was 2.46% [at 19 µM]; in assay [4] it was -4.66% [at 19 µM]; in [7] it was 0.508% [at 19 µM]. Also, the activation in [5] is 0.706% [at 19 µM]. Further, the activity change, negative = inhibition in assay [6] was 1.39% [at 19 µM].
For the compound `NC(N)=NCCN1CCCCCCC1`, the activity change, negative = cytotoxicity was -1.24% [at 0.35 µM] in assay [1], 2.58% [at 0.349 µM] in [2], 9.29% [at 0.349 µM] in assay [4] and 3.85% [at 0.349 µM] in assay [7]. In addition, in assay [8], the cAMP activity change is 3.9% [at 0.349 µM]. The activity change, negative = inhibition in assay [6] was -0.745% [at 0.349 µM].
